Data from the supplement of paper PMC10849652.
Of roughly 7,900 targets only a part is listed; those with a hit were picked by preference. About 0.6% of all pairs of compound and target were hits. A number with no mark means an inactive call.

Compound: Cn1cc(-c2ccc3nnc(C(F)(F)c4ccc5ncccc5c4)n3n2)cn1
Test: log2 fold change, soluble protein after heating vs DMSO (PISA); higher = thermal stabilisation; K562 cells, 10 uM, 30 min; active = over 0.2 and 3.5 SD of the protein, either way, in both replicates (recomputed)
How it was run: (§1)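 For each measurement, 10 μM compound was applied for 30 min to K562 cells at 2×10^6 cells/mL. Aliquots were heated for 3 min across 48°C-58°C, pooled, and extracted in PBS with 0.5% NP-40 at 4°C; the supernatant after 21,000xg for 90 min was soluble protein. This was quantified by TMTpro 16plex LC-MS/MS with channel sums equalised, and thermal stability was reported relative to control samples from duplicates, on a log2 fold-change scale.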

Chain of UniProt P49189 (P49189 whole entry, looked up): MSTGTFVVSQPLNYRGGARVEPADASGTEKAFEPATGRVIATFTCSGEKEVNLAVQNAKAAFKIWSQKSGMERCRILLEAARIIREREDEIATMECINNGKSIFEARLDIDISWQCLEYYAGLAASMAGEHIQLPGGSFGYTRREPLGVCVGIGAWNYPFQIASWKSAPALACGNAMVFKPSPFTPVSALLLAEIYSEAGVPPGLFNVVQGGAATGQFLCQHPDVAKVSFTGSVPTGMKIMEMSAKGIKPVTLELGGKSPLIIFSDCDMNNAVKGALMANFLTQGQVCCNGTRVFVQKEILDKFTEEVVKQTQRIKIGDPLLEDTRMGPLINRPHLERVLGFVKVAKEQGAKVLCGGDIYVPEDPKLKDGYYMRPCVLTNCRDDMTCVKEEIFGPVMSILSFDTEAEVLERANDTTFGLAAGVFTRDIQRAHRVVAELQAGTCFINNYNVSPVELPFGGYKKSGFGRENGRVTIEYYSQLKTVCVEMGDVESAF
Chain of UniProt Q9UHQ4 (Q9UHQ4 whole entry, looked up): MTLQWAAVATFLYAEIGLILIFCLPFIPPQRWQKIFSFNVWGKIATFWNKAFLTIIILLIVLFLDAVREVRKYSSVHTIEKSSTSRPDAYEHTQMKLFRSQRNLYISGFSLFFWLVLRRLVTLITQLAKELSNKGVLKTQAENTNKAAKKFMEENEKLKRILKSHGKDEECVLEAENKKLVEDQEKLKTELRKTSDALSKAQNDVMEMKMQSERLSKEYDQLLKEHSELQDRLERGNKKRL
Chain of UniProt Q9Y2Y0 (Q9Y2Y0 whole entry, looked up): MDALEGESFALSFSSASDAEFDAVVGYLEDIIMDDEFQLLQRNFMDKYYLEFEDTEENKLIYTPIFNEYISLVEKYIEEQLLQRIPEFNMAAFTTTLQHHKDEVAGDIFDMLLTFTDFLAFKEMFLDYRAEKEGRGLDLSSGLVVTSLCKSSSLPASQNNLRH
Chain of UniProt O95870 (O95870 whole entry, looked up): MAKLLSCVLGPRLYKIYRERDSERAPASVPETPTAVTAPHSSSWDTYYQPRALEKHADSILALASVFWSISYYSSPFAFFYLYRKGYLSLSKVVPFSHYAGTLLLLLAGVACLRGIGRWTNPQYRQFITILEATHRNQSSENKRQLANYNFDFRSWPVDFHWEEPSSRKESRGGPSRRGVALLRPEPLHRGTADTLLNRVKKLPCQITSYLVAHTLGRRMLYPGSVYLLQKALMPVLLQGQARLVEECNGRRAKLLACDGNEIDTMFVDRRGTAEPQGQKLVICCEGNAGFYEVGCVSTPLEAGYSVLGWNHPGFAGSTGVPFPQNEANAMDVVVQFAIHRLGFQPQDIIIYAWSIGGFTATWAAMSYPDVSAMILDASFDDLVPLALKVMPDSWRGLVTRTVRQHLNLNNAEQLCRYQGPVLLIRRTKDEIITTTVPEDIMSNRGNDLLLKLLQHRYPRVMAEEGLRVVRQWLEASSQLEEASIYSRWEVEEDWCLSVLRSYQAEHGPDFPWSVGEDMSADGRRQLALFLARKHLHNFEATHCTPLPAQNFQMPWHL
Chain of UniProt Q9Y3D8 (Q9Y3D8 whole entry, looked up): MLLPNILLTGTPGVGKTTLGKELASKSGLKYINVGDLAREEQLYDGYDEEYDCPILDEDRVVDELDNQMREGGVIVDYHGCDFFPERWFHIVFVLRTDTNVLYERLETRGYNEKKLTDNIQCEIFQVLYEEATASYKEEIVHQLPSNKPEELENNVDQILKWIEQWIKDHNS
Chain of UniProt P31751 (P31751 whole entry, looked up): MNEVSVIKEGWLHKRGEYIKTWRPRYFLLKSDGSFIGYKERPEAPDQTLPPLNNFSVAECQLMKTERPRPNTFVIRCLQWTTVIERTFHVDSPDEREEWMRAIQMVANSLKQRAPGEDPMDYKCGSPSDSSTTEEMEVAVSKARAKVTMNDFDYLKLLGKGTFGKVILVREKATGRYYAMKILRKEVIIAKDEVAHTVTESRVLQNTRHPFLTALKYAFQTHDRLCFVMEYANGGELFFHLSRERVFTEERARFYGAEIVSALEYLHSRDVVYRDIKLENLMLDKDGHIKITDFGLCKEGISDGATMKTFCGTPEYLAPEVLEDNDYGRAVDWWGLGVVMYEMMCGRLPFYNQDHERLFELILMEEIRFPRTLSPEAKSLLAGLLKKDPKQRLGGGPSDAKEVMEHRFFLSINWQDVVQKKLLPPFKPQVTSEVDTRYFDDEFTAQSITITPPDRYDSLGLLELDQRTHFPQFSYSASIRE
Chain of UniProt Q9UBL3 (Q9UBL3 whole entry, looked up): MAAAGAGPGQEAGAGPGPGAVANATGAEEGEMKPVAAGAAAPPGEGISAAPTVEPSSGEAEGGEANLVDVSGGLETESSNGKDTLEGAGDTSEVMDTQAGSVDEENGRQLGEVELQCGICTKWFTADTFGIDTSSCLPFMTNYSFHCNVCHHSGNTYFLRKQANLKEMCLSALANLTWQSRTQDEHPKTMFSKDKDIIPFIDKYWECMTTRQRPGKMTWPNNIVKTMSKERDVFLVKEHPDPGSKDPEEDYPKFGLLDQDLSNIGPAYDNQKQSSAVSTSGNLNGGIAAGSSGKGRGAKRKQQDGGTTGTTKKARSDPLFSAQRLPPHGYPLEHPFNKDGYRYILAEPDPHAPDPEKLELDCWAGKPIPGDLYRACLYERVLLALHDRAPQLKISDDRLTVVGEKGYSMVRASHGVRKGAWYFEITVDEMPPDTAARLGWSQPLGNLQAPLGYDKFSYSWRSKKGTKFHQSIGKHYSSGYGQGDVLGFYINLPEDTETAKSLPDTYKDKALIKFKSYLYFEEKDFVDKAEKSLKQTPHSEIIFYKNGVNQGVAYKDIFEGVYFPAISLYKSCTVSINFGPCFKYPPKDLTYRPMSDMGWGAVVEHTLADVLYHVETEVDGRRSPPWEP
Chain of UniProt Q2TAA5 (Q2TAA5 whole entry, looked up): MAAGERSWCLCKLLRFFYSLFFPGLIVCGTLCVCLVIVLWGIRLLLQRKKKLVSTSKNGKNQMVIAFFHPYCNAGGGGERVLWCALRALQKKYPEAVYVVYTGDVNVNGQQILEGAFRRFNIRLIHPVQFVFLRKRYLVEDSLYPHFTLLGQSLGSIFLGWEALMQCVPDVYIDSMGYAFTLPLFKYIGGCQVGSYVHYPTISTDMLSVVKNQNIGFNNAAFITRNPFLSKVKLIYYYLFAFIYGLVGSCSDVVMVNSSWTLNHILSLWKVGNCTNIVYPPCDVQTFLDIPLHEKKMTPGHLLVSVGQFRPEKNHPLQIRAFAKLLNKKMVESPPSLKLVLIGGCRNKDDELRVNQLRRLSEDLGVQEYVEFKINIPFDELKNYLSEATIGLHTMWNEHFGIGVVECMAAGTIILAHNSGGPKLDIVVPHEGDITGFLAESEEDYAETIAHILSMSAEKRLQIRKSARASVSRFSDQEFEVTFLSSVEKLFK
Chain of UniProt Q92560 (Q92560 whole entry, looked up): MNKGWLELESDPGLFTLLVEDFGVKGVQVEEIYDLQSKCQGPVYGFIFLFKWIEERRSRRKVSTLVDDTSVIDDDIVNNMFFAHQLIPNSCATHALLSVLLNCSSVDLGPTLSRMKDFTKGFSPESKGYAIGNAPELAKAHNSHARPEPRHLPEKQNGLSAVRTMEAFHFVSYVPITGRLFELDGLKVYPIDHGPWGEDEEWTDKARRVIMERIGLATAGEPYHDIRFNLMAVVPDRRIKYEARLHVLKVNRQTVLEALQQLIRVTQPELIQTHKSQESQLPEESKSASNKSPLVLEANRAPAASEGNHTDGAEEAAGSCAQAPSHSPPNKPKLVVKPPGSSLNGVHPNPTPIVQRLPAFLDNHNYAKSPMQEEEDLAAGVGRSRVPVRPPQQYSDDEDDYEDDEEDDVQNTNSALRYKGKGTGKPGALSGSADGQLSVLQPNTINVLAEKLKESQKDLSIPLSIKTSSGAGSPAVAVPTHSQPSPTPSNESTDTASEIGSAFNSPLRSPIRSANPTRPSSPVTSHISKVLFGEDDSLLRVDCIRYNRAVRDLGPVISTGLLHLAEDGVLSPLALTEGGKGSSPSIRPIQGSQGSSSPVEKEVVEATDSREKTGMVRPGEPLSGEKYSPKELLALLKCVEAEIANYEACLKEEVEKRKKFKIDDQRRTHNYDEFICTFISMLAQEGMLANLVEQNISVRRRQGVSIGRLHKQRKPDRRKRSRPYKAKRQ
Chain of UniProt P49748 (P49748 whole entry, looked up): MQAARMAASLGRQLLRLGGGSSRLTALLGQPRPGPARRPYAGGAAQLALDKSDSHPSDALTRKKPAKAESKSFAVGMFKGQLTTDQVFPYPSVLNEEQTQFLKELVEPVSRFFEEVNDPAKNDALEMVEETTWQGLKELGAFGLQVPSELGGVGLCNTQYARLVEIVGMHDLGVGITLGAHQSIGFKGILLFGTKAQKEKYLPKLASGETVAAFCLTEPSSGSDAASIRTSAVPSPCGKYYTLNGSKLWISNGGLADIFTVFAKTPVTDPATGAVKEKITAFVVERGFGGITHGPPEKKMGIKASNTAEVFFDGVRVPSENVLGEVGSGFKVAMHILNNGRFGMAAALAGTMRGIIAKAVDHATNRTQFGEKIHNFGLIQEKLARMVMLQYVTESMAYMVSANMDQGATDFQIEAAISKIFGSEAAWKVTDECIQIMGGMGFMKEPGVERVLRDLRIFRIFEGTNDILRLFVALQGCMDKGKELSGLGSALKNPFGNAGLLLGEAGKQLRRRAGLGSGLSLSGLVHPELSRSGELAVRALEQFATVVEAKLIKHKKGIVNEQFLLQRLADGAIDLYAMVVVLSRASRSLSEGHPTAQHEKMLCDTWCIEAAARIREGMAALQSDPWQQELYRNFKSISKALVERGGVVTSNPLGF
Chain of UniProt P56385 (P56385 whole entry, looked up): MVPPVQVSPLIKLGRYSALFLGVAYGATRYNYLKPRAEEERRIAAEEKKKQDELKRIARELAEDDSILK
Chain of UniProt P53680 (P53680 whole entry, looked up): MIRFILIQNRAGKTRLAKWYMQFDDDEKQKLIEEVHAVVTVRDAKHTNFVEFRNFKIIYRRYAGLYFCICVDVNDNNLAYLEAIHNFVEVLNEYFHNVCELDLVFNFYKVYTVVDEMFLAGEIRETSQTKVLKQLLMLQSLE

Row | Target | log2 fold change
1 | BZW2 (UniProt Q9Y6E2) | -0.004
2 | ALDH6A1 (UniProt Q02252) | -0.019
3 | ATAD3B (UniProt Q5T9A4) | -0.186
4 | ASNS (UniProt P08243) | 0.015
5 | ALG11 (UniProt Q2TAA5) | 0.028
6 | AGPAT5 (UniProt Q9NUQ2) | 0.045
7 | ALDH9A1 isoform 3 (UniProt P49189) | 0.001
8 | ARL2BP (UniProt Q9Y2Y0) | 0.011
9 | ASH2L (UniProt Q9UBL3) | -0.017
10 | ACO2 (UniProt Q99798) | -0.016
11 | APOB (UniProt P04114) | -0.021
12 | AMFR (UniProt Q9UKV5) | -0.06
13 | AKT2 (UniProt P31751) | -0.034
14 | BCAP29 isoform 2 (UniProt Q9UHQ4) | 0.04
15 | ADD3 (UniProt Q9UEY8) | -0.016
16 | ATP6V0A1 isoform 3 (UniProt Q93050) | -0.098
17 | BCCIP isoform 2 (UniProt Q9P287) | -0.007
18 | BRD4 (UniProt O60885) | -0.046

Row | Target | log2 fold change
19 | ATL2 (UniProt Q8NHH9) | 0.18
20 | BRIX1 (UniProt Q8TDN6) | -0.138
21 | ACBD6 (UniProt Q9BR61) | 0.056
22 | ABCB6 (UniProt Q9NP58) | -0.025
23 | ATG4B isoform 2 (UniProt Q9Y4P1) | 0.13
24 | ALDH18A1 (UniProt P54886) | -0.128
25 | AGPAT3 isoform 3 (UniProt Q9NRZ7) | 0.018
26 | ANKZF1 (UniProt Q9H8Y5) | -0.126
27 | AK6 (UniProt Q9Y3D8) | 0.025
28 | AP2S1 (UniProt P53680) | 0.004
29 | ACADVL isoform 3 (UniProt P49748) | 0.026
30 | ATP5ME (UniProt P56385) | 0.103
31 | B4GALT1 (UniProt P15291) | 0.04
32 | ALKBH5 (UniProt Q6P6C2) | 0.011
33 | ATP12A isoform 2 (UniProt P54707) | 0.04
34 | ABHD16A (UniProt O95870) | -0.075
35 | BAP1 (UniProt Q92560) | -0.064
36 | ARMC8 (UniProt Q8IUR7) | -0.112

Compound: Cn1cncc1[C@@](N)(c1ccc(Cl)cc1)c1ccc2c(c1)c(-c1cccc(Cl)c1)cc(=O)n2C [tipifarnib]
Test: as above
How it was run: as §1

Row | Target | log2 fold change
37 | BZW2 (UniProt Q9Y6E2) | -0.158
38 | ALDH6A1 (UniProt Q02252) | 0.01
39 | ATAD3B (UniProt Q5T9A4) | 0.03
40 | ASNS (UniProt P08243) | -0.033
41 | ALG11 (UniProt Q2TAA5) | -0.016
42 | AGPAT5 (UniProt Q9NUQ2) | 0.02
43 | ALDH9A1 isoform 3 (UniProt P49189) | -0.002
44 | ARL2BP (UniProt Q9Y2Y0) | -0.091
45 | ASH2L (UniProt Q9UBL3) | -0.041
46 | ACO2 (UniProt Q99798) | -0.064
47 | APOB (UniProt P04114) | -0.203
48 | AMFR (UniProt Q9UKV5) | 0.05
49 | AKT2 (UniProt P31751) | -0.185
50 | BCAP29 isoform 2 (UniProt Q9UHQ4) | 0.058
51 | ADD3 (UniProt Q9UEY8) | 0.009
52 | ATP6V0A1 isoform 3 (UniProt Q93050) | 0.038
53 | BCCIP isoform 2 (UniProt Q9P287) | -0.015
54 | BRD4 (UniProt O60885) | -0.09

Row | Target | log2 fold change
55 | ATL2 (UniProt Q8NHH9) | -0.014
56 | BRIX1 (UniProt Q8TDN6) | 0.158
57 | ACBD6 (UniProt Q9BR61) | -0.072
58 | ABCB6 (UniProt Q9NP58) | 0.005
59 | ATG4B isoform 2 (UniProt Q9Y4P1) | -0.402
60 | ALDH18A1 (UniProt P54886) | -0.141
61 | AGPAT3 isoform 3 (UniProt Q9NRZ7) | -0.025
62 | ANKZF1 (UniProt Q9H8Y5) | 0.026
63 | AK6 (UniProt Q9Y3D8) | -0.144
64 | AP2S1 (UniProt P53680) | -0.04
65 | ACADVL isoform 3 (UniProt P49748) | -0.01
66 | ATP5ME (UniProt P56385) | -0.031
67 | B4GALT1 (UniProt P15291) | 0.153
68 | ALKBH5 (UniProt Q6P6C2) | 0.077
69 | ATP12A isoform 2 (UniProt P54707) | 0.016
70 | ABHD16A (UniProt O95870) | -0.01
71 | BAP1 (UniProt Q92560) | 0.076
72 | ARMC8 (UniProt Q8IUR7) | 0.007
